Most compounds without a hit are left out; they make up all but 4.3% or so of the library.
HSF1 inh – HSF1 inhibition | NIH3T3-HGL HSE-luciferase, MG132-induced, luminescence 8 h; stronger effect = lower value | activity change, negative = inhibition, % at 7.5 µM (by protocol) | 0.77% of 300,000 active;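 active = more than half of replicate wells show activity change below -50%, luminescence cut by over half; inconclusive = some wells, but at most half, below -50%; inactive = no replicate well below -50%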;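 note: luciferase reports HSF-1 transcriptional activity via heat shock element; 0% = median of DMSO wells and -100% = zero luminescence signal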
Wnt bcat act – activates Wnt/beta-catenin signaling in a reporter cell assay. activation, % at 9.35 µM. activator, plate reader. AID 743398. 1.2% of 300,000 active; in the data active = activation above about 30%, passing the limit was not always enough; inconclusive = no clear call, values can overlap the other calls;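 note: 0% = neutral control wells and 100% = positive control wells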
SMARCA2 act – activators of SMARCA2 function; MG213 cells, MMTV-luciferase reporter, dexamethasone, overnight; activation, % at 9.1 µM; 1% of 370,000 active; in the data active = activation above about 7.8%;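 note: 0% = vehicle wells and 100% = reference activator wells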
HSF-1 act – increases HSF-1 driven luciferase reporter signal | NIH3T3-HGL HSF-1 luciferase reporter, MG132, 8 h; 100% = twice DMSO control signal | activation, % at 9 µM | 1.7% of 300,000 active;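 active = mean replicate activation of at least 50% with a set share of replicates each reaching 50%; inconclusive = only one of those two conditions met; inactive = mean below 50% and too few replicates reaching it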;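 note: 0% = median of the neutral control wells and 100% = twice that signal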
MITF TRPM1 HTS – MITF TRPM1 promoter activation in melanoma cells; 0.75% of 300,000 active; activation, % at 12.5 µM; AID 588334; SK-MEL-5 TRPM1-promoter luciferase, 24 h; % of positive control, neutral wells = 0;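 active = mean activation of at least 80% with every replicate also reaching 80%; inconclusive = mean reaches 80% but some replicate falls short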;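 note: 0% = neutral control wells and 100% = parthenolide positive control wells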
esBAF inh – SWI/SNF esBAF complex inhibition. mouse ES cells, Bmi1-luciferase knock-in reporter, 24 h; 100% = twice the neutral-well signal. reporter increase, % at 12.5 µM. 2% of 350,000 active. AID 602393; in the data active = activation above about 40%; inconclusive = no clear call, values can overlap the other calls;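 note: 0% = median of the plate's neutral control wells and 100% = double that signal; a rise in the Bmi1 reporter signal indicates esBAF inhibition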
* marks the source's active call; other numbers are inactive results; ? = inconclusive; nt = no result shown.

SMILES | HSF1 inh | Wnt bcat act | SMARCA2 act | HSF-1 act | MITF TRPM1 HTS | esBAF inh
CN1CCN(c2ccc(NC(=O)c3ccc([N+](=O)[O-])o3)cc2Cl)CC1 | -77.5* | -15.8 | -4.5 | -79.3 | -79.4 | -14.7
CCCNC(=O)N(C)C[C@@H]1Oc2ncc(-c3ccc(F)cc3)cc2C(=O)N([C@H](C)CO)C[C@H]1C | nt | nt | nt | nt | nt | -3.3
O=C(N/N=C/c1ccc(Cl)cc1Cl)c1cccc(F)c1 | 28.7 | 38.5* | 3.9 | 55.6* | 138.4* | 63.4*
O=C(N/N=C/C(Br)=C/c1ccccc1)NC1CCCCC1 | 46.1 | 15.0 | 4.5 | 58.5* | 41.6 | nt
CC(C)(C)NC(=O)N1CCC(CO)(Cc2ccccc2Cl)CC1 | -0.6 | -2.6 | -2.7 | 8.9 | -2.7 | 0.7
COC(=O)[C@H](CCSC)NC(=O)c1cccnc1SC | -4.9 | 36.0* | -6.8 | -1.0 | nt | nt
Oc1ccc(-c2csc(Nc3ncccn3)n2)cc1O | 74.8 | 3.5 | -0.1 | 89.3* | 24.9 | nt
COc1ccc(-c2cc3ccc(OCC(C)=O)cc3oc2=O)cc1 | 28.1 | 33.8* | 4.9 | 61.6* | 64.0 | 18.3
c1ccc(CSc2nnc(NC3=NCCCCC3)s2)cc1 | 26.5 | nt | 5.2 | 48.7 | nt | 41.2*
Cc1nc(-c2ccc(C(=O)Nc3cccc(Br)c3)cc2)cs1 | 14.3 | -32.0 | -1.6 | 55.9* | 22.3 | nt
CCC(=O)N[C@H]1CC[C@@H](CC(=O)NCC2CCCCC2)O[C@@H]1CO | nt | nt | nt | nt | nt | -3.2
CN(C[C@H]1[C@H](c2ccccc2)[C@@H](CO)N1CC1CC1)C(=O)c1cccc(F)c1 | nt | nt | nt | nt | nt | -1.0
COc1ccc(CN2C(=NC(=O)CCC3CCCC3)SC3CS(=O)(=O)CC32)cc1 (stereo not given) | -70.8* | -2.1 | 3.3 | -77.7 | 1.4 | 7.1
CCN1CCN(c2ccc(NC(=O)c3cccc(N4CCCC4=O)c3)cc2)CC1 | 19.0 | 20.9 | 5.0 | 8.4 | 5.0 | 60.2*
CSc1ccc(-c2nnn(Cc3ccc(C)cc3)n2)cc1 | 26.9 | nt | 3.6 | 24.8 | 94.3* | nt
O=C(N/N=C/c1cccc(OCc2ccccc2)c1)c1cccs1 | 10.1 | 38.6* | -0.1 | 44.2 | nt | 46.2*
COc1ccc(C(=O)N/C(=C\c2cccs2)c2nc3ccccc3[nH]2)cc1OC | -60.4* | nt | -0.1 | -69.6 | -9.9 | nt
CC(C)c1ccc(/C=C/C(=O)NC2=NCCS2)cc1 | 22.4 | nt | nt | 48.4 | nt | nt
Cc1ccccc1OCCN1C(=O)c2ccccc2C1=O | 16.9 | 4.4 | 1.2 | 20.4 | 67.3 | 38.5
O=C(Nc1ccc2c(c1)OCCO2)C1CCCN(S(=O)(=O)c2cccs2)C1 (stereo not given) | 0.8 | nt | nt | 3.5 | -8.0 | 48.2*
COc1cc(/C=N/OCC(=O)Nc2cc(C)cc(C)c2)ccc1OCc1ccc(Cl)cc1 | 47.3 | ? | 6.7 | 71.1* | 75.4 | nt
Cc1noc(C(=O)Nc2cccc(O)c2)c1Cl | -8.3 | 15.0 | -0.7 | -3.5 | 26.5 | 42.8
O=C(Nc1ccccc1F)C(=O)Nc1cccc2ccccc12 | 13.5 | 11.2 | 0.7 | 48.3 | nt | 62.5*
N#C[C@H]1[C@@H](c2ccc(C3=CCCCC3)cc2)[C@@H](CO)N1S(=O)(=O)c1ccccc1 | nt | nt | nt | nt | nt | 0.5
OC[C@@H]1CN(Cc2ccccc2)C[C@H](n2cnc3c(NCc4ccc(F)cc4)ncnc32)O1 | nt | nt | 2.0 | nt | nt | 46.0*
SMILES | HSF1 inh | Wnt bcat act | SMARCA2 act | HSF-1 act | MITF TRPM1 HTS | esBAF inh
Cc1cccc(-c2cc3nc(C)cc(C)n3n2)c1 | 33.3 | -1.3 | 5.3 | 60.1* | 28.4 | 65.9*
CC(/C=C/c1ccccc1)=N\Nc1ccccc1[N+](=O)[O-] | 23.7 | 4.5 | -1.8 | 39.7 | 42.0 | 44.1*
O=C(c1ccccc1)N1C[C@@H]2[C@H](c3ccccc31)[C@@H](CO)N2S(=O)(=O)c1ccccc1 | nt | nt | nt | nt | nt | -6.3
CC(C)NC(=O)Nc1cccc2c1O[C@@H](CN(C)Cc1ccc(C(=O)O)cc1)[C@H](C)CN([C@H](C)CO)C2=O | nt | nt | nt | nt | nt | 3.0
O=C(/C=C/Nc1ccc(F)c(Cl)c1)c1ccco1 | 5.6 | nt | 7.7 | 8.9 | 33.9 | nt
O=C(CSCc1ccc(F)cc1)Nc1ccc(F)cc1 | -3.2 | nt | 1.8 | 9.8 | 24.1 | nt
Cc1ccc(NC(=O)c2cc(-c3ccco3)on2)cc1C | 39.1 | nt | 5.9 | 54.9* | 53.4 | 47.4*
Cc1ccc(NCC(=O)N/N=C\C(Br)=C\c2ccccc2)cc1 | 109.9 | 4.0 | -1.4 | 145.3* | -5.4 | 54.6*
Cc1ccc2c(c1)COc1c3ccc(C(=O)N4CCOCC4)cc3nn1-2 | -4.6 | 42.8* | 5.1 | -23.1 | ? | 56.5*
CC(=O)Nc1ccc(C(=O)N/N=C/c2cc(Br)cc(Br)c2O)cc1 | 13.6 | -2.4 | -3.3 | 49.8 | -22.4 | 1.2
CC(C)Nc1nc(Cl)nc(N(C#N)CN2C(=O)c3ccccc3S2(=O)=O)n1 | 82.9 | -3.2 | 4.6 | 118.2* | -26.6 | -3.0
CCOc1ccc(S(=O)(=O)Nc2cccc(-c3ccc(N4CCCCCC4)nn3)c2)cc1 | 15.4 | 5.1 | 5.0 | 20.0 | 36.3 | 33.9
C[C@@H]1CN([C@@H](C)CO)C(=O)c2cc(NC(=O)Nc3ccccc3)ccc2O[C@@H]1CN(C)Cc1ccc(C(F)(F)F)cc1 | nt | nt | nt | nt | nt | 4.1
Nc1ncnc2nc(N3CCN(C(=O)c4ccccc4)CC3)[nH]c12 | -72.6* | nt | 2.2 | -80.2 | -12.5 | 0.1
CCNC(=O)c1ccc(NC(=O)CC2SC(N3CCCCC3)=NC2=O)cc1 (stereo not given) | nt | 1.0 | 0.9 | nt | -4.6 | -0.8
CC(C)NC(=O)Nc1ccc2c(c1)CC(=O)N([C@H](C)CO)C[C@H](C)[C@@H](CN(C)S(C)(=O)=O)O2 | nt | nt | nt | nt | nt | -2.2
N=C1S/C(=C\c2ccc(-c3cccc(Cl)c3)o2)C(=O)N1c1nccs1 | 211.2 | -0.4 | -0.8 | 222.6* | -48.1 | nt
CCCNC(=O)N1[C@@H]2Cn3c(ccc(-c4cccc(OC)c4)c3=O)[C@H]1[C@@H](C(=O)NCC)[C@@H]2CO | nt | nt | nt | nt | nt | -5.0
N#C[C@H]1[C@@H](c2ccc(C#CC3CC3)cc2)[C@H](CO)N1S(=O)(=O)c1ccccc1 | nt | nt | nt | nt | nt | -1.3
Cc1noc(C)c1S(=O)(=O)Nc1ccc2c(c1)C(=O)N([C@H](C)CO)C[C@H](C)[C@H](CN(C)C)OCCCC[C@H](C)O2 | nt | nt | nt | nt | nt | 0.5
COc1ccccc1NC(=O)C(CC(C)C)NC(=O)C1CCCCC1 (stereo not given) | 3.9 | -1.8 | -0.2 | 9.2 | 0.9 | 3.5
C[C@@H]1CN([C@@H](C)CO)C(=O)c2cccc(NC(=O)NC3CCCCC3)c2O[C@@H]1CN(C)S(=O)(=O)c1ccc(F)cc1 | nt | nt | nt | nt | nt | 5.2
O=C(c1cc(-c2ccccc2)nc2ccccc12)N1CCCC1 | -5.4 | -0.5 | -1.2 | 1.1 | -10.0 | -3.0
CCC(=O)N1[C@@H](CO)[C@@H](c2ccccc2)[C@@H]1CN(CC)C(=O)NC1CCCC1 | nt | nt | nt | nt | nt | 2.9
O=C(Nc1ccc2c(c1)OCCO2)c1cccc(S(=O)(=O)N2CCCCC2)c1 | -13.1 | nt | -3.2 | 14.4 | 6.5 | 6.0
Cc1cc(-c2nc3cc(F)ccc3s2)ccc1N | nt | 60.0* | -1.9 | nt | 8.2 | nt
O=C(/C=C/c1ccc(Cl)c(Cl)c1)NC1=NCCS1 | 25.2 | 10.1 | -0.8 | 53.8* | 53.1 | nt
CCOC(=O)c1ccc(NC(=O)c2ccccc2)cc1 | 15.8 | 18.9 | 4.6 | 20.8 | 113.8* | 35.8
